# Measured values: PubChem BioAssay (NCATS)
# “And” between values parts separate entries of the source, which are not always exact repeats. Equal values may be shown once. Inconclusive results are not listed. Where a call stands in place of a potency, no number is given. A number with no mark means an inactive call. The source made the active and inactive calls. Calls follow the shape of the dose curve; as a rule, active = well fitted inhibition curve with a large enough effect; inconclusive = small, poorly fitted or top-dose-only effect; inactive = flat fitted curve, though single readings scatter.
# Assays:
# [1] = tested on: PC15; test: qHTS profiling for inhibitors of Plasmodium falciparum proliferation (AID 504749); details: P. falciparum in erythrocytes, SYBR Green DNA, 72 h; series mostly up to 28.7 µM
# Procedure, shortened: (§1)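 Parasite proliferation within erythrocytes, 72 h exposure. Endpoint: SYBR Green I fluorescence after overnight lysis at room temperature. Controls: 0.29 uM artemisinin, DMSO.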
# [2] = tested on: PC26; test: as above; details: P. falciparum in erythrocytes, SYBR Green DNA, 72 h; series mostly up to 28.7 µM
# Procedure, shortened: as §1
# [3] = tested on: PC49; test: as above; details: P. falciparum in erythrocytes, SYBR Green DNA, 72 h; series mostly up to 28.7 µM
# Procedure, shortened: as §1
# [4] = tested on: SC27B; test: as above; details: P. falciparum in erythrocytes, SYBR Green DNA, 72 h; series mostly up to 28.7 µM
# Procedure, shortened: as §1
# [5] = tested on: TAB113; test: as above; details: P. falciparum in erythrocytes, SYBR Green DNA, 72 h; series mostly up to 28.7 µM
# Procedure, shortened: as §1
# [6] = tested on: TAB165; test: as above; details: P. falciparum in erythrocytes, SYBR Green DNA, 72 h; series mostly up to 28.7 µM
# Procedure, shortened: as §1
# [7] = tested on: W2; test: as above; details: P. falciparum in erythrocytes, SYBR Green DNA, 72 h; series mostly up to 28.7 µM
# Procedure, shortened: as §1
# [8] = tested on: CRL-7250; test: Cytotoxic Profiling of Annotated Libraries Using Quantitative High-Throughput Screening (AID 1296008); details: Five cell lines viability, CellTiter-Glo ATP luminescence, 48-72 h; max response: stronger effect = lower value
# Procedure, shortened: (§2)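 Compounds were pin-transferred onto cells and incubated 48 or 72 hr at 37 degree Celsius, 95% humidity. CellTiter-Glo was added, plates sat 10 min at room temperature, then ATP-coupled luminescence was imaged as the viability read-out.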
# [9] = tested on: HEK293; test: as above; details: Five cell lines viability, CellTiter-Glo ATP luminescence, 48-72 h; max response: stronger effect = lower value
# Procedure, shortened: as §2
# [10] = tested on: HaCat; test: as above; details: Five cell lines viability, CellTiter-Glo ATP luminescence, 48-72 h; max response: stronger effect = lower value
# Procedure, shortened: as §2
# [11] = tested on: KB-3-1; test: as above; details: Five cell lines viability, CellTiter-Glo ATP luminescence, 48-72 h; max response: stronger effect = lower value
# Procedure, shortened: as §2
# [12] = tested on: NIH3T3; test: as above; details: Five cell lines viability, CellTiter-Glo ATP luminescence, 48-72 h; max response: stronger effect = lower value
# Procedure, shortened: as §2
# [13] = tested on: HACAT; test: qHTS assay to identify novel small-molecules to repurpose for Merkel cell carcinoma treatment (AID 1296009); details: MCC and control cell lines, CellTiter-Glo viability, 72 h; at 44.8 µM (top of the series) unless noted
# Procedure, shortened: (§3)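 qHTS format: cells treated with library compounds in DMSO across 8 (NPC) or 11 (MIPE) concentrations. Readout after 72 hr at 37 degree celsius was CellTiter-Glo luminescence.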
# [14] = tested on: MCC-13; test: as above; details: MCC and control cell lines, CellTiter-Glo viability, 72 h; series mostly up to 46 µM
# Procedure, shortened: as §3
# [15] = tested on: MCC-26; test: as above; details: MCC and control cell lines, CellTiter-Glo viability, 72 h; series mostly up to 46 µM
# Procedure, shortened: as §3
# [16] = tested on: MKL-1; test: as above; details: MCC and control cell lines, CellTiter-Glo viability, 72 h; series mostly up to 46 µM
# Procedure, shortened: as §3
# [17] = tested on: MKL-2; test: as above; details: MCC and control cell lines, CellTiter-Glo viability, 72 h; series mostly up to 46 µM
# Procedure, shortened: as §3
# [18] = tested on: TAB109; test: qHTS profiling for inhibitors of Plasmodium falciparum proliferation (AID 504749); details: P. falciparum in erythrocytes, SYBR Green DNA, 72 h; series mostly up to 28.7 µM
# Procedure, shortened: as §1
# Also: nearly all actives have a fitted effect of over 60% in size.
# Potency is read from the fitted curve at half-maximal effect.
structure (smiles),measurement,setting,value
Clc1cccc(N2CCNCC2)c1,Potency,[1],inactive
same,Potency,[2],inactive
same,Potency,[3],inactive
same,Potency,[4],inactive
same,Potency,[5],inactive
same,Potency,[6],inactive
same,Potency,[7],7.57 µM (active)
same,max response,[8],1.11%
same,max response,[9],1.3%
same,outcome,[10],inactive
same,max response,[11],5.71%
same,outcome,[12],inactive
same,outcome,[13],inactive
same,Potency,[14],inactive
same,Potency,[15],inactive
same,Potency,[16],inactive
same,Potency,[17],inactive
O=C(NC(O)C(Cl)(Cl)Cl)NC(O)C(Cl)(Cl)Cl (configuration not stated),Potency,[1],inactive
same,Potency,[2],inactive
same,Potency,[3],inactive
same,Potency,[4],inactive
same,Potency,[18],inactive
same,Potency,[5],inactive
same,Potency,[6],inactive
same,Potency,[7],inactive
same,max response,[8],1.53%
same,max response,[9],0.365%
same,outcome,[10],inactive
same,max response,[11],2.53%
same,outcome,[12],inactive
same,outcome,[13],inactive
same,Potency,[14],inactive
same,Potency,[16],inactive
same,Potency,[17],inactive
CC[C@@H](CO)NC(=O)[C@@H]1C=C2c3cccc4c3c(cn4C)C[C@H]2N(C)C1,max response,[8],4.07%
same,max response,[9],-25.3%
same,outcome,[10],inactive
same,max response,[11],-9.77%
same,max response,[12],2.49%
same,outcome,[13],inactive
same,Potency,[14],inactive
same,Potency,[15],inactive
same,Potency,[16],21.1 µM (active)
N#CC(C#N)=Cc1ccc(O)c(O)c1,Potency,[1],inactive
same,Potency,[2],inactive
same,Potency,[3],inactive
same,Potency,[4],inactive
same,Potency,[6],inactive
same,max response,[8],-16.4%
same,max response,[9],-18.8%
same,outcome,[10],inactive
same,max response,[11],1.48%
same,max response,[12],-19.5%
same,outcome,[13],inactive
same,Potency,[14],inactive
same,Potency,[15],inactive
same,Potency,[16],7.5 µM (active)
COC1(CS(=O)c2ccccc2)CCN(CCc2c[nH]c3ccc(F)cc23)CC1 (configuration not stated),max response,[8],-22.3%
same,max response,[9],-11.2%
same,max response,[10],-21.9%
same,max response,[11],-9.1%
same,max response,[12],-8%
same,Potency,[14],inactive
same,Potency,[15],inactive
same,Potency,[16],inactive
same,Potency,[17],inactive
N[C@@H](Cc1ccc(N(CCCl)CCCl)cc1)C(=O)O,Potency,[2],inactive
same,Potency,[3],inactive
same,Potency,[6],11.2 µM (active)
same,Potency,[7],6.75 µM (active)
same,max response,[8],-7.43%
same,Potency,[9],20.9 µM (active)
same,max response,[10],-1%
same,max response,[11],-3.99% and -10.4%
same,Potency,[15],inactive
same,Potency,[16],2.66 µM (active) and 2.96 µM (active)
same,Potency,[17],1.33 µM (active) and 469 nM (active)
CC(=O)Nc1cc([As](=O)(O)O)ccc1O,Potency,[1],inactive
same,Potency,[2],inactive
same,Potency,[3],inactive
same,Potency,[4],inactive
same,Potency,[18],inactive
same,Potency,[5],inactive
same,Potency,[6],inactive
same,Potency,[7],inactive
same,max response,[8],-3.67%
same,max response,[9],2.5%
same,max response,[10],-14.2%
same,max response,[11],5.7%
same,outcome,[12],inactive
same,Potency,[14],inactive
same,Potency,[15],inactive
same,Potency,[16],inactive
same,Potency,[17],inactive
CC(CCc1ccccc1)NC(C)C(O)c1ccc(O)cc1 (configuration not stated),Potency,[3],inactive
same,Potency,[4],inactive
same,Potency,[5],inactive
same,Potency,[7],4.26 µM (active)
same,max response,[8],-12.9%
same,max response,[9],-17.5%
same,outcome,[10],inactive
same,max response,[11],-11.3%
same,max response,[12],-21.3%
same,outcome,[13],inactive
same,Potency,[14],inactive
same,Potency,[15],inactive
same,Potency,[16],inactive
same,Potency,[17],inactive
CCC(C(N)=O)N1CCCC1=O (configuration not stated),Potency,[1],inactive
same,Potency,[2],inactive
same,Potency,[3],inactive
same,Potency,[4],inactive
same,Potency,[18],inactive
same,Potency,[5],inactive
same,Potency,[6],inactive
same,max response,[8],-0.833%
same,max response,[9],-1.93%
same,outcome,[10],inactive
same,max response,[11],-5.57%
same,outcome,[12],inactive
same,outcome,[13],inactive
same,Potency,[14],inactive
same,Potency,[16],inactive
same,Potency,[17],inactive
Cc1ncc(CNC(=O)N(CCCl)N=O)c(N)n1,Potency,[1],inactive
same,Potency,[2],inactive
same,Potency,[3],inactive
same,Potency,[4],inactive
same,Potency,[18],inactive
same,Potency,[5],inactive
same,Potency,[6],inactive
same,Potency,[7],inactive
same,max response,[8],0.0102%
same,max response,[9],2.72%
same,max response,[11],2.09%
same,max response,[12],-2.43%
same,Potency,[14],inactive
same,Potency,[15],inactive
same,Potency,[16],inactive
same,Potency,[17],inactive
OCCOc1ccccc1,Potency,[1],inactive
same,Potency,[2],inactive
same,Potency,[3],inactive
same,Potency,[4],inactive
same,Potency,[18],inactive
same,Potency,[5],inactive
same,Potency,[6],inactive
same,Potency,[7],inactive
same,max response,[8],3.79%
same,max response,[9],1.79%
same,outcome,[10],inactive
same,max response,[11],1.69% and -18.4%
same,max response,[12],0.364%
same,outcome,[13],inactive
same,Potency,[14],inactive
same,Potency,[15],inactive
same,Potency,[16],inactive
same,Potency,[17],inactive
CCCC1CCCCN1 (configuration not stated),Potency,[1],inactive
same,Potency,[2],inactive
same,Potency,[3],inactive
same,Potency,[4],inactive
same,Potency,[18],inactive
same,Potency,[5],inactive
same,Potency,[6],inactive
same,Potency,[7],inactive
same,max response,[8],-4.9%
same,max response,[9],-7.03%
same,outcome,[10],inactive
same,max response,[11],-0.9%
same,outcome,[12],inactive
same,outcome,[13],inactive
same,Potency,[14],inactive
same,Potency,[16],inactive
same,Potency,[17],inactive
Clc1ccc(CCC(Cn2ccnc2)Sc2c(Cl)cccc2Cl)cc1 (configuration not stated),max response,[8],-0.661%
same,Potency,[9],26.4 µM (active)
same,max response,[11],1.06%
same,max response,[12],-8.13% and -9.95%
same,Potency,[14],inactive
same,Potency,[15],inactive
same,Potency,[16],inactive
